Measured values published in PubChem BioAssay (NCI).
About 83,000 compounds went through this panel and 20% of them were active in at least one assay; those are over-represented in the sample as a whole.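 The endpoint reported here, percent growth, reads 100 for growth as untreated, 0 for no net growth and -100 for all cells dead.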 A number with no mark means an inactive call. Active and inactive are the calls of the source.

system: MDA-MB-435 melanoma; test: NCI-60 one-dose screen, 48 h (100 = growth as untreated, 0 = no growth, -100 = all killed); settings: 10 µM
Procedure: Growth inhibition of the MDA-MB-435 human Melanoma tumor cell line is measured as a screen for anti-cancer activity. Cells are grown in 96 well plates and exposed to the test compound for 48 hours. Compounds are tested at a single concentration, which is 10^-5 M for most compounds. The reported endpoint is percent growth (GI% or GIPRCNT), where numbers from 0 - 100% represent growth inhibition, and numbers from -100% - 0 represent cell death. For example, a value of 40 represents 60% growth inhibition. A value of 0 means no net growth occurred over the course of the experiment. A value of -40 indicates 40% of cells at the beginning of the experiment died by the end of the experiment. A value of -100 means all cells are dead at the end of the experiment.
NCI-60 Human Tumor Cell Lines Screen was performed using the standard one-dose NCI protocol, which is described in more detail at https://dtp.cancer.gov/discovery_development/nci-60/default.htm.
Compounds with GIPRCNT values below 10 were considered active. Activity score was based on GIPRCNT using the following formula: […]
Score is 0 for GIPRCNT values of 100 or above, 50 for GIPRCNT values of 0, and 100 for GIPRCNT values of -100.

SMILES	growth
CCCn1c(=O)c2[nH]c(-c3ccc(OCc4nc5ccc(F)cc5[nH]4)cc3)nc2n(CCC)c1=O	47.8%
C=CCn1c(SCC(=O)Nc2ccc(C(=O)/C=C/c3ccccc3)cc2)nnc1-c1c[nH]c2ccccc12	-13.5% (active)
CO[C@@H]1CSS[C@H]1Cn1nc(-c2ccc(Oc3ccccc3)cc2)c2c(N)ncnc21	17.3%
O=C(/C=C/Nc1ccc(F)cc1F)c1ccc2c(c1)Nc1ccccc1S2	9.72% (active)
O=S(=O)(Nc1ncccn1)c1ccc(-n2c(-c3ccc(Br)cc3)nc(-c3ccccc3)c2-c2ccccc2)cc1	42.7%
O=C(CN1CCN(c2ncnc3c2cnn3-c2ccccc2)CC1)Nc1nncs1	7.14% (active)
O=C(NO)c1ccc(CNC(=O)[C@H]2Cc3c([nH]c4ccccc34)[C@H](c3ccccc3)N2)cc1	5.21% (active)
Cc1ccc(C(C)C)cc1NC(=O)c1ccccc1O	44.7%
C=C1CC[C@H](C(=C)C)[C@H]2C=C(C)C(=O)C3=C(C(=O)[C@@](C)(O)C3)[C@H]12	-58% (active)
COc1ccc(/C(CSc2nnc(-c3c[nH]c4ccccc34)n2-c2ccccc2)=N/O)cc1	-5.25% (active)
N#Cc1ccc(-c2nn(-c3ccc(C(=O)O)cc3)cc2CNc2ccc(Oc3ccccc3)cc2)cc1	63.6%
CN1CCN(c2ccc(Nc3nc(NCCNC(=O)c4ccc(C(F)(F)F)cc4)c4sccc4n3)cc2)CC1	-95.2% (active)
O=C(c1ccc(O)cc1)C1[C@H](c2ccccc2Br)[C@@H](c2ccccc2)NC12C(=O)Nc1ccc(Br)cc12 (stereo not given in full)	33.8%
CN1C(=O)/C(=C/c2nccs2)SC1=S	83.9%
O=C(N/N=C/c1ccc(B(O)O)o1)c1[nH]c2ccc(Br)cc2c1-c1ccccc1	-53.2% (active)
CC(=O)Nc1nc(-c2ccc(N3CCN(C)CC3)c(NS(=O)(=O)c3ccc(C(F)(F)F)cc3)c2)cs1	6.38% (active)
O=C(c1ccc(Cl)cc1)C1[C@H](c2ccc(Br)cc2)[C@@H](c2ccccc2)NC12C(=O)Nc1ccc(Cl)cc12 (stereo not given in full)	-84.9% (active)
CN1CCN(c2ccc(Nc3nc(NCCCNC(=O)c4ccc(Cl)cc4)c4sccc4n3)cc2)CC1	86.2%
Cc1cccc(NC(=O)CSc2nc3ccc(F)cc3c(=O)n2-c2ccc(Cl)cc2)c1C	83.4%
CC1=C(C(=O)OC(C)C)C(c2ccc(O)cc2)NC(=S)N1 (stereo not given)	110%

SMILES	growth
COc1cc2c3c(n(CCCN4CCOCC4)c(=O)c2cc1OC)-c1nc2c(cc1C3=O)OCO2	16.4%
Cc1ccc(-c2nc3ccc(C(=O)N=Nc4c(O)[nH]c5ccc([N+](=O)[O-])cc45)cc3[nH]2)cc1	62.6%
COc1ccc2[nH]c(O)c(N=NC(=O)COc3ccc(NC(=O)Nc4ccc(Cl)cc4)cc3)c2c1	-52% (active)
COc1ccc(CN2[C@H](C(=O)NCCCCCCC(=O)NO)Cc3c([nH]c4ccccc34)[C@H]2C2CC2)cc1	-49.1% (active)
CCCCSc1nc(Nc2ccc(/C(C)=N/NC(N)=S)cc2)c(C#N)c(-c2ccc(F)cc2)n1	78.6%
CCNCCCn1c2c(c3cc(OC)c(OC)cc3c1=O)C(=O)c1cc3c(nc1-2)OCO3	-83.1% (active)
Cc1cc(=O)oc2cc(OCCCCOc3ccc(/C=C/C(=O)Nc4cccc(Cl)c4)cc3)ccc12	64.2%
Cc1ccc(S(=O)(=O)c2nc(-c3ccccc3)oc2S(=O)(=O)CC(=O)N2CCCC2)cc1	-99.3% (active)
O=C(Nc1ccc(OCC(=O)c2ccccc2)cc1)Nc1ccc(Cl)c(C(F)(F)F)c1	-25.4% (active)
CC1CC(c2ccc(N(C)C)cc2)=NN1c1nc(O)c(C2=c3cc(Br)ccc3=NC2=O)s1 (stereo not given)	102%
CC[C@@]1(O)C(=O)OCc2c1cc1n(c2=O)Cc2c-1nc1cc(F)c(C)c3c1c2[C@@H](N)CC3	-41.9% (active)
O/N=C(\CSc1nnc(-c2c[nH]c3ccccc23)n1-c1ccccc1)c1ccc(Br)cc1	-100% (active)
COc1ccc2nc(Cl)c(-c3cc(-c4ccccc4)nc(N)n3)cc2c1	45.5%
CN1CCN(Cc2ccc(NC(=O)c3cncc(C#Cc4cnc5ccc(N[C@@H]6CCOC6)nn45)c3)cc2C(F)(F)F)CC1	-87.6% (active)
O=C(CNc1nc(-c2ccccc2)cs1)Nc1ccc([N+](=O)[O-])cc1Cl	44%
CCN1CCN(Cc2ccc(NC(=O)c3cccc(-n4cc(-c5ccc(NC(C)=O)nc5)nn4)c3)cc2C(F)(F)F)CC1	-39.8% (active)
O=C1Nc2ccc(F)cc2/C1=C/c1cccc(OCc2ccccn2)c1	-9.87% (active)
Cn1cc(-c2cc(N)n3nc(-c4c[nH]c5ccc(Br)cc45)cc3n2)c2cccnc21	-77.7% (active)
C=C1CCC2C3(C)COC(c4c(F)cccc4F)OC3CCC2(C)C1CC(O)C1=CCOC1=O (stereo not given)	40%
Oc1ccc(/C=C2\CCCc3cc4ccc(O)cc4[o+]c32)c(O)c1	-40.7% (active)
